Source: PubChem BioAssay (NCI)
This is part of a sample that, as a whole, favours compounds with a hit. Of some 83,000 tested, about 20% had one in any assay.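 Cells were grown in 96-well plates and exposed to the test compound at a single concentration for 48 hours; results are reported as percent growth, with values below 10 considered active.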 Values without a mark were called inactive. The source made the active and inactive calls.

test system: ACHN renal; experiment: NCI-60 one-dose screen, 48 h (100 = growth as untreated, 0 = no growth, -100 = all killed); details: 10 µM unless noted

SMILES | growth
COc1ccc(Sc2ccc3[nH]c(=O)nc(N)c3c2)cc1 | 107%
CCN1C(=O)C2(Nc3ccccc3S2)c2cc(C)ccc21 (centres undefined) | 94.2%
CCOC(=O)c1cn2c3c(cc(F)cc3c1=O)C(CC)c1ccccc1C2 (centres undefined) | 105%
Cc1nn(CC(=O)O)c2c1C(=O)CC(C)(C)C2 | 126%
O=C1/C(=C/c2ccc(Oc3ccccc3)cc2)N=C(c2ccccc2)N1CCc1cccs1 | 96.1%
COc1cccc(C2C3=C(COC3=O)N(CCO)c3cc4c(cc32)OCO4)c1 (centres undefined) | 48.4%
COc1ccc2c(c1)c(=O)oc1c(C)c(OCC(C)=O)ccc12 | 97.2%
CC1=C(C/C=C(\C)CCC[C@H](C)CCC[C@H](C)CCCC(C)C)C(=O)c2ccccc2C1=O | 104%
O=S(=O)(OCCO)c1ccccc1 | 104%
COc1ccc(-c2nc3sccn3c2/C=C/C(=O)c2cc(OC)c(OC)c(OC)c2)cc1OC | 21.4%
Cc1nc(NN)c([N+](=O)[O-])c(NN)n1 | 110%
COc1cc(/C=C2\C(=O)N(c3c(Cl)cccc3Cl)c3ccccc32)cc(OC)c1O | 40.5%
COc1cc(C2C3=C(COC3=O)N(CCO)c3cc4c(cc32)OCO4)cc(OC)c1O (centres undefined) | 37.9%
COc1ccccc1CNCCCCCCCCCCCCN1C(=O)c2ccc3c4c(ccc(c24)C1=O)C(=O)N(CCCCCCCCCCCCNCc1ccccc1OC)C3=O | 78.4%
CCCCCCCCCCCCCCCC[N+]1(C)CCOCC1 | 62.8%
Cn1cc(C(=O)NCCC(=N)N)cc1NC(=O)CN=C(N)N | 102%
Nc1cccc2c(=S)c3ccccc3[nH]c12 | 92.7%
CCN1CCN(c2nc3ccccc3c3c(=O)c4cc(F)ccc4sc23)CC1 | 59.4%
Cc1ccc(N(CSc2ccc(Cl)cc2)CSc2ccc(Cl)cc2)cc1 | 66.6%

SMILES | growth
O=C1C(Cl)=C(NCCCN2CCOCC2)C(=O)c2ccccc21 | 108%
O=[N+]([O-])c1ccc(O)c2ncccc12 | 51.8%
O=C(Nc1ccccc1)Oc1cccc2cccnc12 | 84.7%
Cc1ccc(C)c2c1sc1nc3nc4sc5ccccc5n4c(=N)c3c(=O)n12 | 99.1%
O=C(c1ccccc1)C(Br)C(Br)c1cccc([N+](=O)[O-])c1 (centres undefined) | -87.9% (active)
COc1cc(/C=C2\C(=O)Nc3ccccc32)cc(OC)c1O | 77%
O=c1ccc2ccccc2o1 | 93.8%
Cc1nc(-c2ccccc2)cc2c(O)c(C(=O)N/N=C/Cc3ccccc3)[nH]c(=O)c12 | 104%
CN1CCc2cccc3c2C1Cc1ccc(O)c(O)c1-3 (centres undefined) | 73%
COc1cccc(C2C3=C(COC3=O)N(CCO)c3cc4c(cc32)CCC4)c1 (centres undefined) | 35.5%
COc1cc(CNCCCN2C(=O)c3ccc4c5c(ccc(c35)C2=O)C(=O)N(CCCNCc2cc(OC)c(OC)c(OC)c2)C4=O)cc(OC)c1OC | -24.5% (active)
O=C1C=CC(=O)N1CCCCCCCCCCN1C(=O)C=CC1=O | 80.3%
CCCCC/C=C\C/C=C/CCCCCCCCNC(=O)Nc1ccc([N+](=O)[O-])cc1 | 65.8%
Clc1ccc(C2=NN(c3ccccc3)[C@H](c3cn(-c4ccccc4)nc3-c3ccccc3)C2)cc1 | 103%
OB(O)c1ccccc1 | 107%
COc1cccc2c(=O)c3c(sc12)c(NCCN(C)C)nc1ccccc13 | 8.6% (active)
O=C(N/N=C/c1ccc(F)cc1)c1[nH]c2ccc(I)cc2c1-c1ccccc1 | 36%
COc1ccc(-c2nc3sc(C)cn3c2/C=C/C(=O)c2cc(OC)c(OC)c(OC)c2)cc1 | 54.4%

test system: CAKI-1 renal; experiment: as above; details: 10 µM unless noted

SMILES | growth
COc1ccc(Sc2ccc3[nH]c(=O)nc(N)c3c2)cc1 | 106%
CCN1C(=O)C2(Nc3ccccc3S2)c2cc(C)ccc21 (centres undefined) | 99%
CCOC(=O)c1cn2c3c(cc(F)cc3c1=O)C(CC)c1ccccc1C2 (centres undefined) | 102%
Cc1nn(CC(=O)O)c2c1C(=O)CC(C)(C)C2 | 97.4%
O=C1/C(=C/c2ccc(Oc3ccccc3)cc2)N=C(c2ccccc2)N1CCc1cccs1 | 67.9%
COc1cccc(C2C3=C(COC3=O)N(CCO)c3cc4c(cc32)OCO4)c1 (centres undefined) | 30%
COc1ccc2c(c1)c(=O)oc1c(C)c(OCC(C)=O)ccc12 | 92.1%
CC1=C(C/C=C(\C)CCC[C@H](C)CCC[C@H](C)CCCC(C)C)C(=O)c2ccccc2C1=O | 103%
O=S(=O)(OCCO)c1ccccc1 | 88.2%
COc1ccc(-c2nc3sccn3c2/C=C/C(=O)c2cc(OC)c(OC)c(OC)c2)cc1OC | 3.29% (active)
Cc1nc(NN)c([N+](=O)[O-])c(NN)n1 | 99.1%
COc1cc(/C=C2\C(=O)N(c3c(Cl)cccc3Cl)c3ccccc32)cc(OC)c1O | 7.23% (active)
COc1cc(C2C3=C(COC3=O)N(CCO)c3cc4c(cc32)OCO4)cc(OC)c1O (centres undefined) | 60.4%
COc1ccccc1CNCCCCCCCCCCCCN1C(=O)c2ccc3c4c(ccc(c24)C1=O)C(=O)N(CCCCCCCCCCCCNCc1ccccc1OC)C3=O | 102%
CCCCCCCCCCCCCCCC[N+]1(C)CCOCC1 | 76.3%
Cn1cc(C(=O)NCCC(=N)N)cc1NC(=O)CN=C(N)N | 99.1%
Nc1cccc2c(=S)c3ccccc3[nH]c12 | 77.1%
CCN1CCN(c2nc3ccccc3c3c(=O)c4cc(F)ccc4sc23)CC1 | 67.9%
Cc1ccc(N(CSc2ccc(Cl)cc2)CSc2ccc(Cl)cc2)cc1 | 28.8%

SMILES | growth
O=C1C(Cl)=C(NCCCN2CCOCC2)C(=O)c2ccccc21 | 102%
O=[N+]([O-])c1ccc(O)c2ncccc12 | 57%
O=C(Nc1ccccc1)Oc1cccc2cccnc12 | 93.9%
Cc1ccc(C)c2c1sc1nc3nc4sc5ccccc5n4c(=N)c3c(=O)n12 | 106%
O=C(c1ccccc1)C(Br)C(Br)c1cccc([N+](=O)[O-])c1 (centres undefined) | -25.5% (active)
COc1cc(/C=C2\C(=O)Nc3ccccc32)cc(OC)c1O | 37.7%
O=c1ccc2ccccc2o1 | 89.7%
Cc1nc(-c2ccccc2)cc2c(O)c(C(=O)N/N=C/Cc3ccccc3)[nH]c(=O)c12 | 111%
CN1CCc2cccc3c2C1Cc1ccc(O)c(O)c1-3 (centres undefined) | 63.4%
COc1cccc(C2C3=C(COC3=O)N(CCO)c3cc4c(cc32)CCC4)c1 (centres undefined) | 4.92% (active)
COc1cc(CNCCCN2C(=O)c3ccc4c5c(ccc(c35)C2=O)C(=O)N(CCCNCc2cc(OC)c(OC)c(OC)c2)C4=O)cc(OC)c1OC | 36.9%
O=C1C=CC(=O)N1CCCCCCCCCCN1C(=O)C=CC1=O | 15.2%
CCCCC/C=C\C/C=C/CCCCCCCCNC(=O)Nc1ccc([N+](=O)[O-])cc1 | 56.2%
Clc1ccc(C2=NN(c3ccccc3)[C@H](c3cn(-c4ccccc4)nc3-c3ccccc3)C2)cc1 | 99.9%
OB(O)c1ccccc1 | 96.5%
COc1cccc2c(=O)c3c(sc12)c(NCCN(C)C)nc1ccccc13 | 26.2%
O=C(N/N=C/c1ccc(F)cc1)c1[nH]c2ccc(I)cc2c1-c1ccccc1 | 5.08% (active)
COc1ccc(-c2nc3sc(C)cn3c2/C=C/C(=O)c2cc(OC)c(OC)c(OC)c2)cc1 | 76.7%
